Compound activity deposited in PubChem BioAssay by National Center for Advancing Translational Sciences (NCATS).
KB-3-1 tox – qHTS assay for MDR1-selective chemotherapeutics: Primary screen using the parental adenocarcinoma cell KB-3-1; Potency, µM (top dose mostly 46.1 µM), actives largely listed as cytotoxic; KB-3-1 viability, CellTiter-Glo ATP luminescence, 72 h; 400,000 tested, 1.4% active; further: on the % scale 0 is the no-effect control and ±100 the full control effect; nearly all actives have a fitted effect of over 60% in size
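Parental KB-3-1 adenocarcinoma cells in phenol-red-free DMEM with 10% FBS were pin-treated with compounds at several concentrations, incubated 72 h at 37 °C, and viability read by CellTiter-Glo luminescence; concentration-effect curves were fitted after normalization.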
ATXN2 expr inh – Primary qHTS for Inhibitors of ATXN expression. HEK-293 ATXN2-luciferase reporter, luminescence, 24 h. Potency, µM (series often up to 57 µM), for inactives: at the top dose activity change, negative = inhibition, usual class: inhibitors. 360,000 tested, 0.72% active; further: on the % scale 0 is the no-effect control and ±100 the full control effect; nearly all actives have a fitted effect of over 55% in size
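qHTS (up to 57 uM final) was run with 24 h compound exposure of reporter cells at 37 °C. Each well was multiplexed: SteadyGlo luminescence measured ATXN2-luciferase expression after a fluorogenic Gly-Phe-AFC viability readout (25 uM final).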
KB-V1 cytotox – qHTS assay for MDR1-selective chemotherapeutics: Primary screen using the drug-selected MDR subline cells KB-V1; KB-V1 MDR cells viability, CellTiter-Glo, 72 h; Potency, µM (highest dose often 46.1 µM), most hits filed as cytotoxic; 400,000 tested, 3.4% active; further: on the % scale 0 is the no-effect control and ±100 the full control effect; nearly all actives have a fitted effect of over 60% in size
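Cells of the MDR subline KB-V1 are plated, dosed with compound at multiple concentrations, and incubated 72 h at 37 degrees C; CellTiter-Glo is then added and luminescence read after 10 min.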
S2 tox – Viability Counterscreen for Primary qHTS for Inhibitors of ATXN expression. 400,000 tested, 0.49% active. Potency, µM (top dose mostly 56.7 µM), most hits filed as cytotoxic. S2 cells (HEK-293 line with an ATXN2-luciferase reporter) viability, CellTiter-Fluor protease fluorescence, 24 h; further: nearly all actives have a fitted effect of over 40% in size
HT1080 IDH1KD tx – qHTS for induction of synthetic lethality in tumor cells producing 2HG: qHTS for the HT-1080-IDH1KD cell line | HT-1080 IDH1 knockdown viability, ATP luminescence, 48 h | Potency, µM (series often up to 46.1 µM), without a hit: at the highest dose activity, negative = toxicity, usual class: cytotoxic | 360,000 tested, 2% active;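 further: 0% = DMSO wells and -100% = cell-free medium wells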
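Knockdown cells (IDH1KD HT-1080) received compounds 2 h after plating at 750 cells/well and were kept 48 h at 37 °C in 5% FBS RPMI. A CellTiter-Glo luminescence read gave % activity for curve fitting.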
HT1080NT lethal – qHTS for induction of synthetic lethality in tumor cells producing 2HG: qHTS for the HT-1080-NT fibrosarcoma cell line | HT-1080-NT fibrosarcoma viability, CellTiter-Glo ATP luminescence, 48 h | Potency, µM (titrated, usually from 46.1 µM), inactives show top-dose activity, negative = less viability, usual class: cytotoxic | 360,000 tested, 1.6% active | AID 686970, 2013;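 further: NT is the 2HG producing partner of a matched IDH1 knockdown line; 0% = DMSO-treated cells and -100% = media-only wells without cells; nearly all actives have a fitted effect of over 55% in size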
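750 cells/well, RPMI + 5% FBS; 2 h settle, compound pin-transfer, 48 h at 37 degrees C. CellTiter-Glo 10 min RT, luminescence. Normalized to DMSO and media-only wells.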
* hit, by the source's call; i = inactive; ? = inconclusive; . = not tested or not shown. A selection: hits, their analogues and other compounds. The true share with any hit is near 6.2%. The call rests on the fitted dose curve; in most records, active means well fitted curve in the direction sought with a large enough effect; inconclusive means small, poorly fitted or top-dose-only effect, or another doubt; inactive means no such curve, though single readings can be large; an effect the other way counts as inactive or inconclusive. Potency means the concentration at half of the fitted maximal effect.

SMILES	KB-3-1 tox	ATXN2 expr inh	KB-V1 cytotox	S2 tox	HT1080 IDH1KD tx	HT1080NT lethal
Cc1ccc(NC(=O)/C=C/c2ccc([N+](=O)[O-])s2)c(C)c1	?	8.9µM*	i	?	2.3µM*	2.6µM*
CCC(C)(C)NC(=O)C(c1ccc(C)cc1)N(CC1CCCO1)C(=O)c1csnn1 (stereo not drawn)	i	1%	i	i	8%	-1%
O=C(NNc1ccc(F)cc1F)c1cccs1	.	.	.	.	?	-30%
Cc1cccc(NC(=O)c2ccc(N3CCOCC3)c([N+](=O)[O-])c2)n1	i	33%	?	i	6%	6%
Cc1cccc(C)c1OCc1cc(=O)n2ccsc2n1	i	8%	i	i	.	.
CC1=Nc2ccccc2/C1=C\c1sc(Nc2ccc(C)cc2)nc1O	?	-4%	1.5µM*	?	0.65µM*	0.92µM*
CC(Oc1ccccc1F)C(=O)NNC(=O)CCNC(=O)c1ccco1 (stereo not drawn)	i	-5%	i	i	1%	5%
CCn1ccnc1CN(C)Cc1cn(-c2cccc(C)c2)nc1-c1cccc(F)c1	?	.	?	25µM*	-29%	-16%
CCOc1ccc(CNC(=O)C2Cc3cc(S(=O)(=O)N4CCCCCC4)ccc3N2C(C)=O)cc1 (stereo not drawn)	i	10%	i	i	.	.
Cc1c(C(=O)NCCC#N)sc(=O)n1Cc1ccc(F)cc1	i	6%	i	i	24%	7%
Cc1cc(C(=O)CSc2nc3ccccc3[nH]2)c(C)n1CC1CCCO1 (stereo not drawn)	3.7µM*	?	2.3µM*	18µM*	?	1%
Cc1cccc(OCc2ccc(-c3nc(C#N)c(NCc4cccnc4)o3)o2)c1	i	28µM*	i	22µM*	.	.
COc1ccc(CN2C(=O)C(CC(=O)NC(c3ccccc3)c3ccccc3)CC(C(=O)N(C)C)=C2C)cc1 (stereo not drawn)	i	8%	?	i	20%	3%
COc1ccc(CN2CCOc3ccc(CN4CCC(Oc5cccnc5)CC4)cc3C2)cc1C	.	.	.	i	.	.
N#CCCN(Cc1ccccc1)C(=S)NC(=O)c1ccccc1	i	-15%	?	i	1.1µM*	1.3µM*
Cn1nc(C(F)(F)F)c(/C=N/OC(=O)c2ccccc2)c1SCc1ccc(Cl)cc1	i	-24%	18µM*	i	20%	11%
CCOC(=O)C1=C(CN2CC(C)CC(C)C2)NC(=O)NC1c1ccc2c(c1)OCO2 (stereo not drawn)	i	.	18µM*	i	-4%	-27%
COc1cccc(/C=N/Nc2nnc(C)n2N)c1O	i	-1%	i	i	21µM*	?
CN1CCN(c2ccc(Cl)cc2NC(=O)/C=C/c2cccc(F)c2)CC1	?	?	i	?	21µM*	12µM*
CC(C)CCN1C(=O)CSCC1(C)C(=O)NC(C)C (stereo not drawn)	i	.	i	.	16%	11%
C1=CCOCc2cc(ccc2OCCN2CCCC2)Nc2nccc(n2)-c2cccc(c2)OCC1	.	15µM*	.	.	.	.
CCn1cc(C(=O)NCCc2ccc(OC)c(OC)c2)c(=O)c2cc(S(=O)(=O)N3CCC(C)CC3)ccc21	i	6%	i	?	.	.
CCc1cccc(NC(=O)c2cc(S(=O)(=O)N3CCCCCC3)cn2C)c1	i	0%	i	i	.	.
O=C(O)/C=C/c1ccc2c(c1)S(=O)(=O)N(C1CCCC1)[C@H]2CC(=O)O	i	.	i	.	.	.
Cc1ccc(NC(=O)c2cc(NC(=O)c3ccco3)ccc2N2CCOCC2)cc1	i	-11%	i	i	-10%	-2%
